# Laboratory results taken from the supplement of paper PMC4466140.
# B1: unnamed (peptide)
# chain: PAPPPPPRASRPTPN
# B2: unnamed (peptide)
# chain: SSSSTPPTLPPRRIE
# What was measured:
# Assay in all cases: SPOT peptide array binding signal intensity (averaged, normalized) (arbitrary units (background-subtracted, floor 0; scale differs between SH3 domains)); higher = stronger binding of the SH3 domain to the peptide
# CaNbp2 = molecular target: CaNbp2
# How it was run: (§1)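 Spot intensities were captured after detection with anti-GST antibody, an HRP-linked anti-mouse secondary and luminol, and quantified with Genespotter. The probes were GST-fused SH3 domains from four yeast species, produced in E. coli BL21(DE3), purified on glutathione Sepharose and incubated at 10 μg/ml overnight at 4°C on cellulose-bound synthetic 15-mer peptides with cysteines replaced by serines. Binding signal is the normalized, background-subtracted spot intensity averaged over replicates, and its arbitrary units differ between domains.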
# CaRvs167 = molecular target: CaRvs167
# How it was run: as §1
# CaRvs167-3 = molecular target: CaRvs167-3
# How it was run: as §1
# CaSho1 = molecular target: CaSho1
# How it was run: as §1
# CaSla1-D1-D2 = molecular target: CaSla1-D1-D2
# How it was run: as §1
# CaSla1-D3 = molecular target: CaSla1-D3
# How it was run: as §1
# ScAbp1 = molecular target: ScAbp1
# How it was run: as §1
# ScBbc1 = molecular target: ScBbc1
# How it was run: as §1
# ScBem1-D1 = molecular target: ScBem1-D1
# How it was run: as §1
# ScBzz1-D1 = molecular target: ScBzz1-D1
# How it was run: as §1
# ScBzz1-D2 = molecular target: ScBzz1-D2
# How it was run: as §1
# ScCyk3 = molecular target: ScCyk3
# How it was run: as §1
# ScFus1 = molecular target: ScFus1
# How it was run: as §1
# ScHof1 = molecular target: ScHof1
# How it was run: as §1
# ScHse1 = molecular target: ScHse1
# How it was run: as §1
# ScLsb1 = molecular target: ScLsb1
# How it was run: as §1
# ScLsb2 = molecular target: ScLsb2
# How it was run: as §1
# ScLsb3 = molecular target: ScLsb3
# How it was run: as §1
# ScLsb4 = molecular target: ScLsb4
# How it was run: as §1
# ScMyo3 = molecular target: ScMyo3
# How it was run: as §1
# ScMyo5 = molecular target: ScMyo5
# How it was run: as §1
# ScNbp2 = molecular target: ScNbp2
# How it was run: as §1
# ScPex13 = molecular target: ScPex13
# How it was run: as §1
# ScRvs167 = molecular target: ScRvs167
# How it was run: as §1
# ScSho1 = molecular target: ScSho1
# How it was run: as §1
# ScSla1-D1-D2 = molecular target: ScSla1-D1-D2
# How it was run: as §1
# ScSla1-D3 = molecular target: ScSla1-D3
# How it was run: as §1
# SpAbp1-D1 = molecular target: SpAbp1-D1
# How it was run: as §1
# SpBbc1 = molecular target: SpBbc1
# How it was run: as §1
# SpBzz1-D1 = molecular target: SpBzz1-D1
# How it was run: as §1
# SpBzz1-D2 = molecular target: SpBzz1-D2
# How it was run: as §1
# SpCyk3 = molecular target: SpCyk3
# How it was run: as §1
# SpHof1 = molecular target: SpHof1
# How it was run: as §1
# SpHof1-2 = molecular target: SpHof1-2
# How it was run: as §1
# SpHof1-3 = molecular target: SpHof1-3
# How it was run: as §1
# SpHse1 = molecular target: SpHse1
# How it was run: as §1
# SpLsb1 = molecular target: SpLsb1
# How it was run: as §1
# SpLsb4 = molecular target: SpLsb4
# How it was run: as §1
# SpMyo1 = molecular target: SpMyo1
# How it was run: as §1
# SpNbp2 = molecular target: SpNbp2
# How it was run: as §1
# SpPex13 = molecular target: SpPex13
# How it was run: as §1
# SpRvs167 = molecular target: SpRvs167
# How it was run: as §1
# SpSla1-D1-D2 = molecular target: SpSla1-D1-D2
# How it was run: as §1
# SpSla1-D3 = molecular target: SpSla1-D3
# How it was run: as §1
# AgAbp1 = molecular target: AgAbp1
# How it was run: as §1
# AgBbc1 = molecular target: AgBbc1
# How it was run: as §1
# AgBem1-D1 = molecular target: AgBem1-D1
# How it was run: as §1
# AgBzz1-D1 = molecular target: AgBzz1-D1
# How it was run: as §1
# AgBzz1-D2 = molecular target: AgBzz1-D2
# How it was run: as §1
# AgCyk3 = molecular target: AgCyk3
# How it was run: as §1
# AgFus1 = molecular target: AgFus1
# How it was run: as §1
# AgHof1 = molecular target: AgHof1
# How it was run: as §1
# AgHse1 = molecular target: AgHse1
# How it was run: as §1
# AgLsb1 = molecular target: AgLsb1
# How it was run: as §1
# AgLsb4 = molecular target: AgLsb4
# How it was run: as §1
# AgMyo5 = molecular target: AgMyo5
# How it was run: as §1
# AgNbp2 = molecular target: AgNbp2
# How it was run: as §1
# AgRvs167 = molecular target: AgRvs167
# How it was run: as §1
# AgSho1 = molecular target: AgSho1
# How it was run: as §1
# AgSla1-D1-D2 = molecular target: AgSla1-D1-D2
# How it was run: as §1
# AgSla1-D3 = molecular target: AgSla1-D3
# How it was run: as §1
# CaAbp1-D1 = molecular target: CaAbp1-D1
# How it was run: as §1
# CaAbp1-D2 = molecular target: CaAbp1-D2
# How it was run: as §1
# CaBbc1 = molecular target: CaBbc1
# How it was run: as §1
# CaBem1-D1 = molecular target: CaBem1-D1
# How it was run: as §1
# CaBzz1-D1 = molecular target: CaBzz1-D1
# How it was run: as §1
# CaBzz1-D2 = molecular target: CaBzz1-D2
# How it was run: as §1
# CaCyk3 = molecular target: CaCyk3
# How it was run: as §1
# CaFus1 = molecular target: CaFus1
# How it was run: as §1
# CaHof1 = molecular target: CaHof1
# How it was run: as §1
# CaHse1 = molecular target: CaHse1
# How it was run: as §1
# CaLsb1 = molecular target: CaLsb1
# How it was run: as §1
# CaLsb4 = molecular target: CaLsb4
# How it was run: as §1
# CaMyo5 = molecular target: CaMyo5
# How it was run: as §1
binder,measurement,setting,value
B1,SPOT peptide array binding signal intensity,CaNbp2,39.5
same,SPOT peptide array binding signal intensity,CaRvs167,223
same,SPOT peptide array binding signal intensity,CaRvs167-3,6.25
same,SPOT peptide array binding signal intensity,CaSho1,3.5
same,SPOT peptide array binding signal intensity,CaSla1-D1-D2,242
same,SPOT peptide array binding signal intensity,CaSla1-D3,3.75
same,SPOT peptide array binding signal intensity,ScAbp1,3
same,SPOT peptide array binding signal intensity,ScBbc1,72.5
same,SPOT peptide array binding signal intensity,ScBem1-D1,2
same,SPOT peptide array binding signal intensity,ScBzz1-D1,36
same,SPOT peptide array binding signal intensity,ScBzz1-D2,24
same,SPOT peptide array binding signal intensity,ScCyk3,2
same,SPOT peptide array binding signal intensity,ScFus1,10
same,SPOT peptide array binding signal intensity,ScHof1,56.2
same,SPOT peptide array binding signal intensity,ScHse1,6
same,SPOT peptide array binding signal intensity,ScLsb1,49.2
same,SPOT peptide array binding signal intensity,ScLsb2,3.5
same,SPOT peptide array binding signal intensity,ScLsb3,1110
same,SPOT peptide array binding signal intensity,ScLsb4,394
same,SPOT peptide array binding signal intensity,ScMyo3,40.5
same,SPOT peptide array binding signal intensity,ScMyo5,22
same,SPOT peptide array binding signal intensity,ScNbp2,10.5
same,SPOT peptide array binding signal intensity,ScPex13,304
same,SPOT peptide array binding signal intensity,ScRvs167,966
same,SPOT peptide array binding signal intensity,ScSho1,45
same,SPOT peptide array binding signal intensity,ScSla1-D1-D2,565
same,SPOT peptide array binding signal intensity,ScSla1-D3,1.5
same,SPOT peptide array binding signal intensity,SpAbp1-D1,14.5
same,SPOT peptide array binding signal intensity,SpBbc1,1
same,SPOT peptide array binding signal intensity,SpBzz1-D1,208
same,SPOT peptide array binding signal intensity,SpBzz1-D2,6.5
same,SPOT peptide array binding signal intensity,SpCyk3,3
same,SPOT peptide array binding signal intensity,SpHof1,5.5
same,SPOT peptide array binding signal intensity,SpHof1-2,5.5
same,SPOT peptide array binding signal intensity,SpHof1-3,57.5
same,SPOT peptide array binding signal intensity,SpHse1,7.5
same,SPOT peptide array binding signal intensity,SpLsb1,69.5
same,SPOT peptide array binding signal intensity,SpLsb4,1170
same,SPOT peptide array binding signal intensity,SpMyo1,99.5
same,SPOT peptide array binding signal intensity,SpNbp2,29.5
same,SPOT peptide array binding signal intensity,SpPex13,2.5
same,SPOT peptide array binding signal intensity,SpRvs167,915
same,SPOT peptide array binding signal intensity,SpSla1-D1-D2,13
same,SPOT peptide array binding signal intensity,SpSla1-D3,≤ 0
B2,SPOT peptide array binding signal intensity,AgAbp1,7.5
same,SPOT peptide array binding signal intensity,AgBbc1,673
same,SPOT peptide array binding signal intensity,AgBem1-D1,42
same,SPOT peptide array binding signal intensity,AgBzz1-D1,49
same,SPOT peptide array binding signal intensity,AgBzz1-D2,≤ 0
same,SPOT peptide array binding signal intensity,AgCyk3,2
same,SPOT peptide array binding signal intensity,AgFus1,≤ 0
same,SPOT peptide array binding signal intensity,AgHof1,55
same,SPOT peptide array binding signal intensity,AgHse1,42.5
same,SPOT peptide array binding signal intensity,AgLsb1,1840
same,SPOT peptide array binding signal intensity,AgLsb4,9180
same,SPOT peptide array binding signal intensity,AgMyo5,93.5
same,SPOT peptide array binding signal intensity,AgNbp2,10
same,SPOT peptide array binding signal intensity,AgRvs167,2660
same,SPOT peptide array binding signal intensity,AgSho1,1
same,SPOT peptide array binding signal intensity,AgSla1-D1-D2,≤ 0
same,SPOT peptide array binding signal intensity,AgSla1-D3,≤ 0
same,SPOT peptide array binding signal intensity,CaAbp1-D1,24
same,SPOT peptide array binding signal intensity,CaAbp1-D2,34.5
same,SPOT peptide array binding signal intensity,CaBbc1,1390
same,SPOT peptide array binding signal intensity,CaBem1-D1,4
same,SPOT peptide array binding signal intensity,CaBzz1-D1,16
same,SPOT peptide array binding signal intensity,CaBzz1-D2,≤ 0
same,SPOT peptide array binding signal intensity,CaCyk3,2
same,SPOT peptide array binding signal intensity,CaFus1,77
same,SPOT peptide array binding signal intensity,CaHof1,8.75
same,SPOT peptide array binding signal intensity,CaHse1,731
same,SPOT peptide array binding signal intensity,CaLsb1,57.5
same,SPOT peptide array binding signal intensity,CaLsb4,7260
same,SPOT peptide array binding signal intensity,CaMyo5,≤ 0
same,SPOT peptide array binding signal intensity,CaNbp2,76.5
same,SPOT peptide array binding signal intensity,CaRvs167,2810
same,SPOT peptide array binding signal intensity,CaRvs167-3,0.25
same,SPOT peptide array binding signal intensity,CaSho1,≤ 0
same,SPOT peptide array binding signal intensity,CaSla1-D1-D2,138
same,SPOT peptide array binding signal intensity,CaSla1-D3,≤ 0
same,SPOT peptide array binding signal intensity,ScAbp1,≤ 0
same,SPOT peptide array binding signal intensity,ScBbc1,61.5
same,SPOT peptide array binding signal intensity,ScBem1-D1,8
same,SPOT peptide array binding signal intensity,ScBzz1-D1,3
same,SPOT peptide array binding signal intensity,ScBzz1-D2,2
same,SPOT peptide array binding signal intensity,ScCyk3,2
same,SPOT peptide array binding signal intensity,ScFus1,≤ 0
same,SPOT peptide array binding signal intensity,ScHof1,122
same,SPOT peptide array binding signal intensity,ScHse1,≤ 0
same,SPOT peptide array binding signal intensity,ScLsb1,2090
same,SPOT peptide array binding signal intensity,ScLsb2,1570
same,SPOT peptide array binding signal intensity,ScLsb3,11000
same,SPOT peptide array binding signal intensity,ScLsb4,4800
same,SPOT peptide array binding signal intensity,ScMyo3,111
same,SPOT peptide array binding signal intensity,ScMyo5,17.5
same,SPOT peptide array binding signal intensity,ScNbp2,≤ 0
same,SPOT peptide array binding signal intensity,ScPex13,2100
same,SPOT peptide array binding signal intensity,ScRvs167,3870
same,SPOT peptide array binding signal intensity,ScSho1,56.5
same,SPOT peptide array binding signal intensity,ScSla1-D1-D2,6
same,SPOT peptide array binding signal intensity,ScSla1-D3,1.75
same,SPOT peptide array binding signal intensity,SpAbp1-D1,≤ 0
same,SPOT peptide array binding signal intensity,SpBbc1,0.5
same,SPOT peptide array binding signal intensity,SpBzz1-D1,219
